# Data as given in the supplement of paper PMC9801561.
# ± gives the standard deviation of the averaged measurements.
# Key:
# [1] = test system: Escherichia coli Nissle 1917; assay: area under OmniLog respiration curve over 48 h (OmniLog units x h); higher = more growth / nutrient utilisation; extreme values may be limits of the assay; details: incubation: 48 h, 37 °C
# [2] = test system: Escherichia coli Nissle 1917; assay: DuctApe activity index of respiration/growth curve (0 no growth to 9 maximum) (index 0-9); higher = more growth / nutrient utilisation, active = 3 or more; extreme values may be limits of the assay; details: incubation: 48 h, 37 °C
# [3] = nutrient role: C-Source, amino acid
# [4] = nutrient role: sole nitrogen source (pyruvate carbon)
# [5] = nutrient role: C-Source, carboxylic acid
# [6] = nutrient role: C-Source, carbohydrate
# [7] = nutrient role: sole phosphorus source (pyruvate carbon)
# [8] = nutrient role: sole sulfur source (pyruvate carbon)
# 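Throughout, for DuctApe activity index of respiration/growth curve (0 no growth to 9 maximum): biolog PM4 phosphorus and sulfur plates, tetrazolium violet dye reduction read in the OmniLog every 15 min, kinetic curves scored by DuctApe, each plate run in triplicate.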
compound,measurement,setting,value
NCC(=O)N[C@@H](CCC(=O)O)C(=O)O,area under OmniLog respiration curve,[1]; [3],7660 ± 620
same,area under OmniLog respiration curve,[1]; [4],7640 ± 1700
same,DuctApe activity index,[2]; [3],7.67 (active)
same,DuctApe activity index,[2]; [4],8 (active)
N[C@@H](CCO)C(=O)O [L-Homoserine],area under OmniLog respiration curve,[1]; [3],4.72
same,area under OmniLog respiration curve,[1]; [4],546 ± 600
same,DuctApe activity index,[2]; [3],0 (inactive)
same,DuctApe activity index,[2]; [4],1.33 (inactive)
NCCCC(=O)O [g-Amino-N-Butyric acid],area under OmniLog respiration curve,[1]; [5],4.72
same,area under OmniLog respiration curve,[1]; [4],2000 ± 1100
same,DuctApe activity index,[2]; [5],0 (inactive)
same,DuctApe activity index,[2]; [4],4 (active)
O=C[C@H](O)[C@@H](O)[C@H](O)[C@H](O)COP(=O)(O)O [D-Glucose-6-Phosphate],area under OmniLog respiration curve,[1]; [6],10100 ± 940
same,area under OmniLog respiration curve,[1]; [7],8680 ± 490
same,DuctApe activity index,[2]; [6],9 (active)
same,DuctApe activity index,[2]; [7],8.67 (active)
NC(=O)CC[C@H](N)C(=O)O [L-Glutamine],area under OmniLog respiration curve,[1]; [3],8360 ± 610
same,area under OmniLog respiration curve,[1]; [4],8560 ± 1200
same,DuctApe activity index,[2]; [3],8.33 (active)
same,DuctApe activity index,[2]; [4],8.33 (active)
O=c1[nH]cnc2c1ncn2[C@@H]1O[C@H](CO)[C@@H](O)[C@H]1O [Inosine],area under OmniLog respiration curve,[1]; [6],9540 ± 290
same,area under OmniLog respiration curve,[1]; [4],24.8 ± 35
same,DuctApe activity index,[2]; [6],9 (active)
same,DuctApe activity index,[2]; [4],0 (inactive)
N[C@@H](CC(=O)O)C(=O)O [L-Aspartic acid],area under OmniLog respiration curve,[1]; [3],8900 ± 710
same,area under OmniLog respiration curve,[1]; [4],8720 ± 1400
same,DuctApe activity index,[2]; [3],8.67 (active)
same,DuctApe activity index,[2]; [4],8.33 (active)
N[C@@H](CS)C(=O)O [L-Cysteine],area under OmniLog respiration curve,[1]; [4],9700 ± 1400
same,area under OmniLog respiration curve,[1]; [8],7230 ± 260
same,DuctApe activity index,[2]; [4],8.67 (active)
same,DuctApe activity index,[2]; [8],7.33 (active)
NCC(=O)O [Glycine],area under OmniLog respiration curve,[1]; [3],4.72
same,area under OmniLog respiration curve,[1]; [4],4420 ± 1100
same,DuctApe activity index,[2]; [3],0 (inactive)
same,DuctApe activity index,[2]; [4],6 (active)
CC(=O)N[C@@H]1[C@@H](O)[C@H](O)[C@@H](CO)O[C@@H]1O [N-Acetyl-D-Glucosamine],area under OmniLog respiration curve,[1]; [6],7820 ± 520
same,area under OmniLog respiration curve,[1]; [4],1070 ± 1100
same,DuctApe activity index,[2]; [6],8 (active)
same,DuctApe activity index,[2]; [4],2.33 (inactive)
CSCC[C@H](N)C(=O)O [L-Methionine],area under OmniLog respiration curve,[1]; [3],33.3 ± 28
same,area under OmniLog respiration curve,[1]; [4],4200 ± 940
same,area under OmniLog respiration curve,[1]; [8],6300 ± 150
same,DuctApe activity index,[2]; [3],0 (inactive)
same,DuctApe activity index,[2]; [4],6 (active)
same,DuctApe activity index,[2]; [8],7 (active)
Cc1cn([C@H]2C[C@H](O)[C@@H](CO)O2)c(=O)[nH]c1=O [Thymidine],area under OmniLog respiration curve,[1]; [6],9560 ± 710
same,area under OmniLog respiration curve,[1]; [4],4.72
same,DuctApe activity index,[2]; [6],8.67 (active)
same,DuctApe activity index,[2]; [4],0 (inactive)
NC(=O)C[C@H](N)C(=O)O [L-Asparagine],area under OmniLog respiration curve,[1]; [3],8660 ± 760
same,area under OmniLog respiration curve,[1]; [4],8770 ± 1400
same,DuctApe activity index,[2]; [3],8.67 (active)
same,DuctApe activity index,[2]; [4],8.67 (active)
CC(=O)N[C@@H]1C(O)O[C@H](CO)[C@@H](O)[C@@H]1O (stereo partly drawn) [N-Acetyl-D-Mannosamine],area under OmniLog respiration curve,[1]; [6],7300 ± 450
same,area under OmniLog respiration curve,[1]; [4],1040 ± 740
same,DuctApe activity index,[2]; [6],7.67 (active)
same,DuctApe activity index,[2]; [4],2.33 (inactive)
C[C@H](N)C(=O)NCC(=O)O,area under OmniLog respiration curve,[1]; [3],7280 ± 620
same,area under OmniLog respiration curve,[1]; [4],8020 ± 1200
same,DuctApe activity index,[2]; [3],7.67 (active)
same,DuctApe activity index,[2]; [4],8 (active)
O=C(O)[C@@H]1CCCN1 [L-Proline],area under OmniLog respiration curve,[1]; [3],8520 ± 530
same,area under OmniLog respiration curve,[1]; [4],4840 ± 1100
same,DuctApe activity index,[2]; [3],8.67 (active)
same,DuctApe activity index,[2]; [4],6 (active)
N[C@H](CO)C(=O)O [D-Serine],area under OmniLog respiration curve,[1]; [3],9490 ± 1100
same,area under OmniLog respiration curve,[1]; [4],7130 ± 1200
same,DuctApe activity index,[2]; [3],8.67 (active)
same,DuctApe activity index,[2]; [4],7.67 (active)
NCCC[C@H](N)C(=O)O [L-Ornithine],area under OmniLog respiration curve,[1]; [3],34.5 ± 27
same,area under OmniLog respiration curve,[1]; [4],2670 ± 1300
same,DuctApe activity index,[2]; [3],0 (inactive)
same,DuctApe activity index,[2]; [4],4 (active)
O=c1ccn([C@@H]2O[C@H](CO)[C@@H](O)[C@H]2O)c(=O)[nH]1 [Uridine],area under OmniLog respiration curve,[1]; [6],9200 ± 570
same,area under OmniLog respiration curve,[1]; [4],8.86 ± 7.2
same,DuctApe activity index,[2]; [6],8.67 (active)
same,DuctApe activity index,[2]; [4],0 (inactive)
CSCC[C@H](NC(=O)CN)C(=O)O,area under OmniLog respiration curve,[1]; [4],5710 ± 1300
same,area under OmniLog respiration curve,[1]; [8],5820 ± 90
same,DuctApe activity index,[2]; [4],7 (active)
same,DuctApe activity index,[2]; [8],7 (active)
N[C@@H](CCC(=O)O)C(=O)O [L-Glutamic acid],area under OmniLog respiration curve,[1]; [3],7390 ± 830
same,area under OmniLog respiration curve,[1]; [4],7860 ± 1300
same,DuctApe activity index,[2]; [3],7.67 (active)
same,DuctApe activity index,[2]; [4],8 (active)
C[C@@H](N)C(=O)O [D-Alanine],area under OmniLog respiration curve,[1]; [3],7620 ± 460
same,area under OmniLog respiration curve,[1]; [4],6690 ± 1200
same,DuctApe activity index,[2]; [3],8 (active)
same,DuctApe activity index,[2]; [4],7.33 (active)
C[C@@H](O)[C@H](N)C(=O)O [L-Threonine],area under OmniLog respiration curve,[1]; [3],7940 ± 380
same,area under OmniLog respiration curve,[1]; [4],3190 ± 1200
same,DuctApe activity index,[2]; [3],8 (active)
same,DuctApe activity index,[2]; [4],5 (active)
NC(=O)[C@H]1O[C@@H](O)[C@H](O)[C@@H](O)[C@@H]1O [Glucuronamide],area under OmniLog respiration curve,"[1]; nutrient role: C-Source, amide",33.5 ± 50
same,area under OmniLog respiration curve,[1]; [4],2520 ± 1200
same,DuctApe activity index,"[2]; nutrient role: C-Source, amide",0.333 (inactive)
same,DuctApe activity index,[2]; [4],4.33 (active)
CC(N)=O [Acetamide],area under OmniLog respiration curve,"[1]; nutrient role: C-Source, amide",9.31 ± 7.2
same,area under OmniLog respiration curve,[1]; [4],26.4 ± 38
same,DuctApe activity index,"[2]; nutrient role: C-Source, amide",0 (inactive)
same,DuctApe activity index,[2]; [4],0 (inactive)
N[C@H]1C(O)O[C@H](CO)[C@@H](O)[C@@H]1O (stereo partly drawn) [D-Glucosamine],area under OmniLog respiration curve,[1]; [6],8060 ± 400
same,area under OmniLog respiration curve,[1]; [4],2180 ± 1100
same,DuctApe activity index,[2]; [6],8 (active)
same,DuctApe activity index,[2]; [4],3.33 (active)
NCCCC[C@H](N)C(=O)O [L-Lysine],area under OmniLog respiration curve,[1]; [3],10.5 ± 10
same,area under OmniLog respiration curve,[1]; [4],301 ± 240
same,DuctApe activity index,[2]; [3],0 (inactive)
same,DuctApe activity index,[2]; [4],1 (inactive)
NCCCCN [Putrescine],area under OmniLog respiration curve,"[1]; nutrient role: C-Source, amine",13.7 ± 8.1
same,area under OmniLog respiration curve,[1]; [4],31.6 ± 46
same,DuctApe activity index,"[2]; nutrient role: C-Source, amine",0 (inactive)
same,DuctApe activity index,[2]; [4],0 (inactive)
N[C@@H](Cc1c[nH]cn1)C(=O)O [L-Histidine],area under OmniLog respiration curve,[1]; [3],4.72
same,area under OmniLog respiration curve,[1]; [4],4.72
same,DuctApe activity index,[2]; [3],0 (inactive)
same,DuctApe activity index,[2]; [4],0 (inactive)
